The source of these data is PMC7819943, “Rice protein-binding microarrays: a tool to detect cis-acting elements near promoter regions in rice”.

In all, about 68,000 sequences were measured (“fluorescence intensity (a.u.)”: median about 9,100, highest 2% from about 16,000 on). For the sample, the highest values were picked, then their nearest neighbours and some sequences at random.

OsWRKY34, sequence (Q0JBA9 entry or part of it): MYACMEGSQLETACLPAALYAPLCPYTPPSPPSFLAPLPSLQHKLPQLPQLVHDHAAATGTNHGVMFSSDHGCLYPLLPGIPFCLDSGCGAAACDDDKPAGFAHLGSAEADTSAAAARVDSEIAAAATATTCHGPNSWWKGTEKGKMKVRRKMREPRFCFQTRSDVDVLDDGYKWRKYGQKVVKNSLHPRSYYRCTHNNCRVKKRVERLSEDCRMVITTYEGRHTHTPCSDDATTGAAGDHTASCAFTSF

For this test, the target named is OsWRKY34 (Oryza sativa, UniProt Q0JBA9 1-250). Description: protein-binding microarray (RPBM); PBS, 2% BSA, 51.3 ng/ul salmon testes DNA, 50 uM zinc acetate, 200 nM TF, 25 C, 1 h; high values mean tight binding. The conditions noted are these: protein: recombinant; tags: N-terminal polyhistidine and DsRed monomer fusion (pET32a); label: CyDye5-dUTP incorporated in the synthesized complementary strand; 3' TTTTT single-stranded linker to array surface; dsDNA, one strand shown. The essentials:
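An Axon 4000B scanner gave the binding signal as per-feature fluorescence intensity in arbitrary units. This followed washing of a custom Agilent array that had been incubated for 1 h at 25 °C with 200 nM protein in PBS, 2% BSA, salmon testes DNA and 50 µM zinc acetate. The proteins were transcription factors fused at the N-terminus to polyhistidine and DsRed, expressed in E. coli BL21-CodonPlus and purified on Ni–NTA.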
For “GGGTAGGAGGAGGTAATTGAGAGGTAATTCCTCCTTTAATCGGAGTCACCTAGTGCAG”, the binding signal was 9220 fluorescence intensity (a.u.).
For “ATCTCTTTCATCCGATTACTGTGTTTTTTCTGTGGTCCAACGGAGTCACCTAGTGCAG” the value was 8410 fluorescence intensity (a.u.); for “CTACTAGTACAGGCTATATCGCTTACTCCCTTTGTCCTAACGGAGTCACCTAGTGCAG”, 8420 fluorescence intensity (a.u.).
“ACCTCCTTTTCATACAGCCGGCGTGGCATTTGTGGGCCCACGGAGTCACCTAGTGCAG”: the binding signal was 9220 fluorescence intensity (a.u.).
With “TTTTCCTTAGTCAAAGTTATATATGTTTGACTAAATTTATCGGAGTCACCTAGTGCAG” the figure was 18000 fluorescence intensity (a.u.); with “ATCACAATAGTAACTATACTCTACAATCCATGGTTTCTTACGGAGTCACCTAGTGCAG”, 8960 fluorescence intensity (a.u.); with “ATGTCACCAAGCGGTATAGGTCTGAATGTATTGATGTGCCCGGAGTCACCTAGTGCAG”, 9370 fluorescence intensity (a.u.).
For “TTGTGTGTTCTTCCATCTGGCAATGGCATCTGCAGCAGCACGGAGTCACCTAGTGCAG” the value was 9530 fluorescence intensity (a.u.).
On to “CTTTGCGTCTCCTCCCCTTTCTAATCCACTTTTTATTTTTCGGAGTCACCTAGTGCAG”, for which the binding signal was 9730 fluorescence intensity (a.u.).
With “AAAAGGCGTTTGCTTGTTTTTGCTGTGGGTTAATTCGCCTCGGAGTCACCTAGTGCAG” the figure was 8090 fluorescence intensity (a.u.); with “TCCTTCCCTAAATGTTTGACGCCGTTGACTTTTTTAAACACGGAGTCACCTAGTGCAG”, 16600 fluorescence intensity (a.u.); with “TTGATCCTTTTTCGCCGCTCACGCCGAGCTGCCCCGACAACGGAGTCACCTAGTGCAG”, 8340 fluorescence intensity (a.u.).
With “AAAGGTGGTGGTAGGGGATAGATCCGGGGCGGGCGGCATGCGGAGTCACCTAGTGCAG” the figure was 23400 fluorescence intensity (a.u.); with “TGTTCTACTTGGCTGTCTCATACTTTTTTTATTTCTCTCTCGGAGTCACCTAGTGCAG”, 11200 fluorescence intensity (a.u.).
With “GGGGAGGTGGAGATGAGATGAGGCGGCGGGGTGGCGGTGGCGGAGTCACCTAGTGCAG” the figure was 13700 fluorescence intensity (a.u.).
On to “AAACTACCATGGGACTTATATTGCTCCGGTTTTGATAGTTCGGAGTCACCTAGTGCAG”, for which the binding signal is 8480 fluorescence intensity (a.u.).
With “CTTCAACTTTCTCGTTTTCCGTCAGCACGCTTTCCAAACTCGGAGTCACCTAGTGCAG” the figure was 9080 fluorescence intensity (a.u.); with “CCGTATTTGAATATATGACGCCGTTGACTTTTTAACTAATCGGAGTCACCTAGTGCAG”, 17900 fluorescence intensity (a.u.).
For “GTGTAGGAGTAGTTAGGGTTGTTGCTTGTTGGAGGGAAAACGGAGTCACCTAGTGCAG” the value was 9460 fluorescence intensity (a.u.).
With “GTATGTGCCACGTCATCCAAAACCGGCCACAATACTGTCGCGGAGTCACCTAGTGCAG” the figure was 8130 fluorescence intensity (a.u.).
As to “CAATGTTGTCTTGACTTTTTTTTAACGTTTAACCATTTGTCGGAGTCACCTAGTGCAG”, the binding signal is 8940 fluorescence intensity (a.u.).
For “GAAGGTTGCTGTTGCTTGTTGTTGGTAGTGTCTTGTGTGCCGGAGTCACCTAGTGCAG” the value was 9090 fluorescence intensity (a.u.); for “TGTTTGACGCCGTTGACTTTTTAGCACATGTTTGACCGTTCGGAGTCACCTAGTGCAG”, 43600 fluorescence intensity (a.u.).
Take “CCCAGATTCGCCCCGCACCGCACCGCCCTTGGCTCGCCCCCGGAGTCACCTAGTGCAG”: the binding signal was 8340 fluorescence intensity (a.u.).
For “ATTCTCTAAATGTTTGACGCTGTTGACTTTTTAAAACATGCGGAGTCACCTAGTGCAG” the value was 16600 fluorescence intensity (a.u.); for “ACAACCGCACATACGCCACGGCCCACTCCTCCTTCTCGCCCGGAGTCACCTAGTGCAG”, 9350 fluorescence intensity (a.u.).
Turning to “ATTTCCCCTGAACTCTACGTTTACAGGTTATGGTTATCTCCGGAGTCACCTAGTGCAG”, the binding signal is 8350 fluorescence intensity (a.u.).
For “TGTAAGTCATTCCACCATTTCCCACATTCATATTGATGCCCGGAGTCACCTAGTGCAG” the value was 8890 fluorescence intensity (a.u.); for “GAAGCTGGGTTATACTTTCACCATTTTTTTACTCGATCGACGGAGTCACCTAGTGCAG”, 8460 fluorescence intensity (a.u.); for “TAACTTCTCAACTTTTTCACCATCTAAACACAGTCTTCATCGGAGTCACCTAGTGCAG”, 8400 fluorescence intensity (a.u.).
With “AGGATCGAGGAATTCAGTTAAGCAAAAATATTTATACATGCGGAGTCACCTAGTGCAG” the figure was 47600 fluorescence intensity (a.u.); with “GGGGAGTTGGGATTTTTGGCGATGTGGGTTTCGTACACCGCGGAGTCACCTAGTGCAG”, 9870 fluorescence intensity (a.u.); with “ATGTGTGGATTTATAAGGGTGAGTATATGTGTTTCGGGAACGGAGTCACCTAGTGCAG”, 8140 fluorescence intensity (a.u.).
For “TTTTCTCTCCTGTTTTGGGAGGGTTTTCCACGTTAAATCTCGGAGTCACCTAGTGCAG” the value was 8230 fluorescence intensity (a.u.); for “CTAACCTGGACCGTCCATCCGCGCGAAGTTTTCTCCACCGCGGAGTCACCTAGTGCAG”, 9060 fluorescence intensity (a.u.).
Take “TAGTGGTGGTCTTGATTCCTGACATAGCAGACGCATCTGACGGAGTCACCTAGTGCAG”: the binding signal was 10500 fluorescence intensity (a.u.).
With “GGAGGGGACGACGATGGTGGGGTGGGTGGTGTCCGGGGTGCGGAGTCACCTAGTGCAG” the figure was 19100 fluorescence intensity (a.u.); with “TCGATCGGTTGGTTGGTTGGTTTTGTTGGATTTTTTTCCTCGGAGTCACCTAGTGCAG”, 18700 fluorescence intensity (a.u.).
With “CTCTGAATGGCCTTGTCACCCTTTTTATTCATTCATGCTCCGGAGTCACCTAGTGCAG” the figure was 9200 fluorescence intensity (a.u.); with “TCCTCTCTCTCTCTCTCTCTCTCTCCTCCTTTGGAGTTGTCGGAGTCACCTAGTGCAG”, 10500 fluorescence intensity (a.u.); with “CACAACTTTTCGTTTTTTATATTTGCACAAATTTTTTAATCGGAGTCACCTAGTGCAG”, 8650 fluorescence intensity (a.u.).
With “TGGATGTCGCCGTCGGCGGGGTGGTGGGATTTGGAACTGGCGGAGTCACCTAGTGCAG” the figure was 12500 fluorescence intensity (a.u.).
